# Assay results: PMC5540273 (PLoS ONE, 2017)
# Columns and labels:
# Conditions in all cases: concentration: 1 μM, replicates: in singlicate; n = 1
# [1] = tested on: T1, HASPIN
# T1 construct: gene GSG2
# [2] = tested on: HCK
# [3] = tested on: HIPK1
# [4] = tested on: HIPK2
# [5] = tested on: HIPK3
# [6] = tested on: HIPK4
# [7] = tested on: HPK1
# [8] = tested on: HUNK
# [9] = tested on: ICK
# [10] = tested on: IGF1R
# [11] = tested on: T2, IKK-alpha
# T2 construct: gene CHUK
# [12] = tested on: T3, IKK-beta
# T3 construct: gene IKBKB
# [13] = tested on: T4, IKK-epsilon
# T4 construct: gene IKBKE
# [14] = tested on: INSRR
# [15] = tested on: INSR
# [16] = tested on: IRAK1
# [17] = tested on: IRAK3
# [18] = tested on: IRAK4
# [19] = tested on: ITK
# [20] = tested on: JAK1(JH1domain-catalytic)
# 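Also: KINOMEscan kinase panel screen.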
Structure (SMILES),%Inh [1] [%],%Inh [2] [%],%Inh [3] [%],%Inh [4] [%],%Inh [5] [%],%Inh [6] [%],%Inh [7] [%],%Inh [8] [%],%Inh [9] [%],%Inh [10] [%],%Inh [11] [%],%Inh [12] [%],%Inh [13] [%],%Inh [14] [%],%Inh [15] [%],%Inh [16] [%],%Inh [17] [%],%Inh [18] [%],%Inh [19] [%],%Inh [20] [%]
NCCCC(NC(=O)c1cc(Br)c(-c2ccnc3[nH]ccc23)s1)c1ccccc1.O=C(O)C(F)(F)F.O=C(O)C(F)(F)F (stereo not shown) [GSK1287544],95.7,0,39,14,62,82,62,0,23,2,48,58,0,1,0,94.8,0,7,12,72
CCCCc1nn2ncccc2c1-c1ccnc(Nc2ccc(N3CCN(C)CC3)cc2)n1 [GW684941],25,73,24,0,32,71,61,0,17,16,41,23,16,21,36,94.9,79,43,5,0
Cl.c1ccc(-c2ccc3c(Nc4ccc5[nH]ncc5c4)ccnc3c2)nc1 [GW440137],6,16,62,47,51,0,23,9,0,12,10,15,17,0,15,18,26,12,7,26
O=C(Nc1ccccc1F)NC1CCN(c2ccnc(Nc3ccc(F)cc3)n2)CC1 [GSK1379800],9,0,0,0,16,0,34,6,3,10,0,0,22,0,0,24,21,5,0,20
Cc1ccc(C)c(NC(=O)NC2CCN(c3ccnc(Nc4ccc(F)cc4)n3)C2)c1 (stereo not shown) [GSK1379720],44,0,0,10,0,0,45,0,0,25,32,18,3,0,0,40,0,20,5,12
C[C@@H](Oc1cc(-n2cnc3cc(-c4ccnc(NCCS(C)(=O)=O)c4)ccc32)sc1C(N)=O)c1ccccc1Cl [GSK907232],26,34,0,0,7,20,87,0,19,0,2,15,0,2,0,36,0,13,21,0
Cn1cc(-c2ccc3c(c2)CCN3C(=O)Cc2cccc(F)c2)c2c(N)ncnc21 [GSK2603358],0,13,0,0,8,0,57,13,0,23,15,43,76,0,0,41,0,22,11,18
COc1cc(Nc2nccc(-c3c(-c4cccc(NC(=O)c5c(F)cccc5F)c4)nn4ccccc34)n2)cc(OC)c1OC [GSK323521],0,0,12,0,16,14,50,24,0,32,0,25,65,13,13,10,22,0,13,5
